These results are taken from the supplement of paper PMC11732987, “Enantioselective OTUD7B fragment discovery through chemoproteomics screening and high-throughput optimisation” (Communications Chemistry, 2025).

Molecules are shown by their SMILES.

USP14, sequence (P54578 whole entry, the tested form may be a part): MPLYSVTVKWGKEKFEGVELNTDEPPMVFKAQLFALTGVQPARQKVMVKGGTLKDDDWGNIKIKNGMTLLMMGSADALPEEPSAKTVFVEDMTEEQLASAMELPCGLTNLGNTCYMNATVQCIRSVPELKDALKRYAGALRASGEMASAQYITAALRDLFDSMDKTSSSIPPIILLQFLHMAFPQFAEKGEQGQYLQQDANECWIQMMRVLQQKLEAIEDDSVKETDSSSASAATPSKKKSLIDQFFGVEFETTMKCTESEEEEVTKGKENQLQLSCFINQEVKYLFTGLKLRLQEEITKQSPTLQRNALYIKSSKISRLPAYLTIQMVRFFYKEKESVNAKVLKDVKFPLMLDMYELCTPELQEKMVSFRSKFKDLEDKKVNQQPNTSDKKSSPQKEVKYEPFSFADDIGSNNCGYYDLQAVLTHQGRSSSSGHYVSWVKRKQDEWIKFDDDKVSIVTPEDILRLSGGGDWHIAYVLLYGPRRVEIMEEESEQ

This assay concerns the target USP14 (UniProt P54578). The assay is described as follows: log2 ratio of Biotin-Ahx-Ub-VS probe labelling (fragment/DMSO); higher = less target engagement (more negative = stronger competition), active = hit call of the paper (q ≤ 0.05, log2 ratio ≤ -1). As to conditions: compound concentration: 200 uM; treatment time: 3 h. Here is the method:
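Competitive ABPP in HEK293T cell lysate. Lysates were treated with each chloroacetamide fragment at 200 µM for 3 h, then with Biotin-Ahx-Ub-VS (0.5 µM, 1 h), NeutrAvidin-enriched and analysed by diaPASEF LC-MS/MS. Protein LFQ was median-normalised; average log2 ratio is fragment/DMSO from an unpaired t-test (n=3 treated, n=44 DMSO). Hits: q ≤ 0.05, log2 ratio ≤ -1, unique peptides ≥ 2.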
`CCN(C(=O)CCl)C1CCCCC1`: the “log2 ratio of Biotin-Ahx-Ub-VS probe labelling” value (from here on “log2 ratio”) was -0.0238 (inactive). For the molecule `O=C(CCl)NCCc1ccc(F)cc1`, the “log2 ratio” value was -0.0749 (inactive). As for `O=C(CCl)NC1CCOc2ccccc21` (stereo not given), the figure is -0.937 (inactive). The same measure for `Cl.O=C(CCl)N1CCC(n2nc3ccccc3n2)CC1`: -0.545 (inactive); for `CC(C)n1nccc1NC(=O)CCl`: -0.146 (inactive); for `O=C(CCl)NCC(=O)N1CCCC1`: -0.0869 (inactive). As for `Cl.O=C(CCl)NCCN1CCc2ccccc21`, the figure is -0.483 (inactive). On to `Cc1c(C#N)c(NC(=O)CCl)n(Cc2ccco2)c1C`, for which the “log2 ratio” value is -0.314 (inactive). On to `COCC1C=CCCN1C(=O)CCl` (stereo not given), for which the “log2 ratio” value was -0.0905 (inactive). Regarding `COc1ccc(-c2csc(NC(=O)CCl)n2)cc1`, the “log2 ratio” value was -0.0511 (inactive).

With `COc1cccc(CN(C)C(=O)CCl)c1`, the “log2 ratio” value was -0.252 (inactive). As for `Cc1cccnc1NC(=O)C1CCN(C(=O)CCl)CC1.Cl`, the figure is -0.377 (inactive); as for `COCC[C@@H](NC(=O)CCl)c1ccccc1`, 0.0709 (inactive); as for `Cl.Cn1cnc2cc(CNC(=O)CCl)ccc21`, -0.222 (inactive). As for `CN(CCC(O)c1ccc(Br)cc1)C(=O)CCl` (stereo not given), the figure is -0.442 (inactive); as for `Cl.O=C(CCl)NCCc1ncc(F)cc1F`, -0.31 (inactive); as for `Cl.O=C(CCl)N1CCCC(c2ncc[nH]2)C1` (stereo not given), -0.141 (inactive). The same measure for `O=C(CCl)Nc1cc(Cl)ccc1-n1cncn1`: -1.09 (active); for `Cc1ccn2cc(CNC(=O)CCl)nc2c1.Cl`: 0.000672 (inactive); for `CC(NC(=O)CCl)c1cccc2ccccc12` (stereo not given): -0.209 (inactive). Take `Cl.Cn1ncc2c1CCCC2NC(=O)CCl` (stereo not given): the “log2 ratio” value is -0.227 (inactive). In the case of `CC(=O)C1CCCCN1C(=O)CCl` (stereo not given), the “log2 ratio” value is -0.101 (inactive). As for `O=C(CCl)NC1CCC2(CC1)OCCO2`, the figure is -0.308 (inactive); as for `Cc1ccccc1OCC(=O)N1CCN(C(=O)CCl)CC1`, -0.131 (inactive).

Regarding `Cc1nnc(C(NC(=O)CCl)c2ccccc2)n1C` (stereo not given), the “log2 ratio” value was 0.163 (inactive). The same measure for `Cc1ccc(CC(NC(=O)CCl)c2ccccn2)cc1.Cl` (stereo not given): -0.0182 (inactive); for `O=C(CCl)N1CCCN(C(=O)c2ccc(Cl)cc2)CC1`: -0.452 (inactive). As for `Cc1ncsc1CCNC(=O)CCl`, the figure is 0.518 (inactive); as for `COc1ccc(CN(C)C(=O)CCl)cc1`, -0.544 (inactive); as for `NC(=O)C1CCCN(C(=O)CCl)C1` (stereo not given), -0.153 (inactive).

On to `O=C(CCl)N1CCN(C(=O)N2CCCCC2)CC1`, for which the “log2 ratio” value was -1.06 (active).

With `O=C(CCl)N1CCC(c2ccn[nH]2)C1` (stereo not given), the “log2 ratio” value was -0.0963 (inactive). The same measure for `CC(NC(=O)CCl)c1csc(-c2ccccc2)n1.Cl` (stereo not given): -0.367 (inactive). The same measure for `Cc1nc(CN2CCN(C(=O)CCl)CC2)cs1`: -0.431 (inactive); for `NC(=O)C(Cc1ccccc1)NC(=O)CCl` (stereo not given): -0.156 (inactive); for `CC(O)CC1CCN(C(=O)CCl)CC1` (stereo not given): -0.442 (inactive).

On to `Cc1ccc(-c2nnc(C)[nH]2)c(NC(=O)CCl)c1`, for which the “log2 ratio” value is -0.203 (inactive). As to `O=C(CCl)Nc1ccccc1C(F)(F)F`, the “log2 ratio” value is -0.46 (inactive). The same measure for `Cc1ccc2nnc(CNC(=O)CCl)n2c1`: 0.17 (inactive). The same measure for `O=C(CCl)N(C1=CCCCC1)C1CC1`: -0.423 (inactive).
